Source: PubChem BioAssay
Values joined by “and” are separate entries in the source; they are usually repeats but may differ in a detail not shown here. Identical values can stand only once. Active and inactive are the calls of the source.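 Rule for the calls, unless noted: active = compounds whose cell count with miR-34 switched on is under 0.7 times the count with it off; inactive = the rest.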

How the values were obtained:
[1] = differential killing of epithelial or mesenchymal cells, primary screen, imaging, PC-3E GFP, TEM4-18 mCherry, co-culture (AID 1345086;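 active = compounds killing one labelled cell type while sparing the other, by normalised counts and ratio limits, not self-fluorescent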;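 for all read-outs here: cells exposed to compound for 72 h before imaging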;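 for red/green cell ratio (normalised): normalised mesenchymal count divided by normalised epithelial count so high means epithelial killing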); settings: imaging cell counts, at 1 µM; for red/green cell ratio (normalised): actives lie on both sides, counts scaled to control wells, 1 = unselective
[2] = sensitizers of A549 cells to miR-34 induction, primary screen, imaging, A549 dox-inducible miR-34, nuclei and caspase counts (AID 1347080); settings: A549 miR-34 inducible, Hoechst nuclei count, 48 h
[3] = target: NAD(+) hydrolase SARM1 (Homo sapiens) (UniProt Q6SZW1); assay: SARM1 TIR NADase inhibitors, cell lysate, NAD-Glo luminescence (AID 1508614;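 active = compound whose remaining NAD level is above about 45 nM, limit read from the data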;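 note: higher remaining NAD means stronger inhibition of SARM1 NADase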); settings: SAM-TIR HEK293T lysate NADase, at 1 µM, stronger effect = higher value
[4] = liver-stage malaria parasite growth inhibition, primary screen, cell-based, HepG2, luciferase luminescence, HepG2 viability (AID 624349; in the data active = parasite load remaining mostly below about 12%, no sharp cut-off; inactive = mostly above about 10%;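 note: 100% = mean of DMSO negative control wells on the same plate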); settings: P. berghei liver stage in HepG2, luciferase luminescence, concentration not given here; parasite load remaining: stronger effect = lower value; viability: measured here: HepG2 viability without parasites
[5] = survival rescue of mitochondrial mutant cells in low glucose, primary screen, MELAS cybrids, Rieske KO mouse fibroblasts, CellTiter-Glo (AID 1508586;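 active = mean z-score across replicates of 1.96 or higher in either the MELAS or the Rieske mutant cell line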;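 note: z relative to plate mean and SD of compound and empty wells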)
[6] = viability rescue of complex I mutant cybrids, primary screen, cell-based, galactose medium, ATP luminescence (AID 1645843;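 active = z-score of at least 1.8 in each of two replicates, scored against plate mean and spread of sample wells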;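 note: positive z means more ATP and so rescue of galactose-driven cybrid death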); settings: complex I mutant cybrid cells, 72 h, stronger effect = higher value
[7] = target: Mitogen-activated protein kinase 7 (Homo sapiens) (UniProt Q13164); assay: ERK5 transactivation activators in reporter cells, primary screen, cell-based, HTS (AID 1508626;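 active = luciferase signal above three times the same-plate solvent-only control wells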;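 note: luciferase driven by Gal4-ERK5 fusion binding five Gal4 sites before minimal TATA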); settings: HeLa Gal4-ERK5 transactivation, 18 h, at 5 µM, stronger effect = higher value
[8] = hESC survival regulators, cell-based (AID 493140; call rule not given here;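 note: cells exposed to compounds for four days before counting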); settings: human embryonic stem cell survival screen; stronger effect = higher value
[9] = measured here: epithelial PC-3E GFP cell survival
[10] = measured here: mesenchymal TEM4-18 mCherry cell survival
[11] = stronger effect = lower value, cell number ratio, induced over uninduced
[12] = measured here: relative caspase fold change +Dox/-Dox
[13] = measured here: total cells with miR-34 induction, stronger effect = lower value
[14] = measured here: total cells without miR-34 induction
[15] = MELAS cybrid survival, CellTiter-Glo 48 h, stronger effect = higher value
[16] = Rieske KO mouse fibroblast survival, CellTiter-Glo 72 h

Sequence of NAD(+) hydrolase SARM1 (Homo sapiens) (Q6SZW1 whole entry, looked up): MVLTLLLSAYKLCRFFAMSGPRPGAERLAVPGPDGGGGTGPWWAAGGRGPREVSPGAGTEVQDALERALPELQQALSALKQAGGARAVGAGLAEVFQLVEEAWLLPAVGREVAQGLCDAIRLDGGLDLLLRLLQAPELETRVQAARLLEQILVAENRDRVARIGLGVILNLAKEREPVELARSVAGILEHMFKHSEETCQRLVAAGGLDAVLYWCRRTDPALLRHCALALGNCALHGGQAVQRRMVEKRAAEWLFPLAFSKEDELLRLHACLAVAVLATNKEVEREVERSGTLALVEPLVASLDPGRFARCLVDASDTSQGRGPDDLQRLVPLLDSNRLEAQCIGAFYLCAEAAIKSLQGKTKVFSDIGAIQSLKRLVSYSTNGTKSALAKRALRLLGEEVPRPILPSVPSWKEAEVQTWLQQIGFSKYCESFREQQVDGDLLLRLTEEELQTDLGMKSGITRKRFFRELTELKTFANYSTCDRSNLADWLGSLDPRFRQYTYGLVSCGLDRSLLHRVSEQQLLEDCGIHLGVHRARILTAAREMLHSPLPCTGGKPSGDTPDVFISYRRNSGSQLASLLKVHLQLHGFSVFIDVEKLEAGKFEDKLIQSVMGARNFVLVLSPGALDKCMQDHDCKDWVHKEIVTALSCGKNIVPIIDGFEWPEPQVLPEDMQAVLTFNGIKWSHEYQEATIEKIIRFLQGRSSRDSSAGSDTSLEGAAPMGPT
Sequence of Mitogen-activated protein kinase 7 (Homo sapiens) (Q13164 whole entry, looked up, the tested form may be a part): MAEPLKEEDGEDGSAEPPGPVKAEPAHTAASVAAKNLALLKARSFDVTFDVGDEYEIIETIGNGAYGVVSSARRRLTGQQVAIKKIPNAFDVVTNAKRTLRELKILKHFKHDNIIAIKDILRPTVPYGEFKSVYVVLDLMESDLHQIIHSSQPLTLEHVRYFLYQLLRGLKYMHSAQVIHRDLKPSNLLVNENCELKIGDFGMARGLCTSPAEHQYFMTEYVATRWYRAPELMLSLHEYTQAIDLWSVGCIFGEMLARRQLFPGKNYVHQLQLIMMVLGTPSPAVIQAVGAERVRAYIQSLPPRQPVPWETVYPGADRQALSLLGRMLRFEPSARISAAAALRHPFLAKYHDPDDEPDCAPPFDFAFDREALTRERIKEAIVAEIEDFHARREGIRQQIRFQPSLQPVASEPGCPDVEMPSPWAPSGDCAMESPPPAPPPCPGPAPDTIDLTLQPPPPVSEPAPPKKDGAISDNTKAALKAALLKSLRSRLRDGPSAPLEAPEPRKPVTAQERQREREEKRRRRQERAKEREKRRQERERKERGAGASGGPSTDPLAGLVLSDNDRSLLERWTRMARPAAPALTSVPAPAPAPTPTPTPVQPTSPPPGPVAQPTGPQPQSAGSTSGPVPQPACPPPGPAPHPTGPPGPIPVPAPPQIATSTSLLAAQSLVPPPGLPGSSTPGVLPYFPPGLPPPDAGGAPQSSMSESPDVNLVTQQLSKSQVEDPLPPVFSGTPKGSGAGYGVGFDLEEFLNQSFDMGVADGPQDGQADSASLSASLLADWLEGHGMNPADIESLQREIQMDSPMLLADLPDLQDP

| Structure (SMILES) | red/green cell ratio (normalised) [1] | normalised cell number [1, 9] | normalised cell number [1, 10] | fold change [2, 11] | fold change [2, 12] | cell count [2, 13] | cell count [2, 14] | remaining NAD [3] | parasite load remaining [4] | viability [4] | z-score [5, 15] | z-score [5, 16] | z-score [6] | luciferase signal [7] | survival [8] |
| --- | --- | --- | --- | --- | --- | --- | --- | --- | --- | --- | --- | --- | --- | --- | --- |
| O=C1/C(=C/c2cccs2)CCC/C1=C\c1cccs1 | 1 (inactive) | 0.96 | 0.97 | 0.964 (inactive) | 1.06 | 7510 | 7800 | 10 nM (inactive) | – | – | – | – | – | – | – |
| NC1CCN(c2c(F)cc3c(=O)c(C(=O)O)cn(C4CC4)c3c2Cl)C1 (stereo not given) | 1.1 (inactive) and 0.63 (inactive) | 1 and 1.34 | 1.09 and 0.84 | 0.917 (inactive) and 0.881 (inactive) | 1.1 and 1.36 | 7910 and 9140 | 8620 and 10400 | 10 nM (inactive) | 12.5% (inactive) | 73% | 0.53 (inactive) and 0.358 (inactive) | -0.371 and 0.0233 | 0.72 (inactive) | – | – |
| O=C(O)C1CSCN1 (stereo not given) | 0.88 (inactive) | 1.25 | 1.1 | 0.957 (inactive) | 0.618 | 9140 | 9550 | 10 nM (inactive) | – | – | – | – | – | – | – |
| C=COCC(F)(F)F | 0.85 (inactive) | 1.12 | 0.96 | 0.911 (inactive) | 0.971 | 9000 | 9870 | 10 nM (inactive) | – | – | – | – | – | – | – |
| C[N+](C)(CCOc1ccccc1)Cc1ccccc1 | 0.65 (inactive) | 1.19 | 0.77 | 0.899 (inactive) and 0.879 (inactive) | 1.23 and 5.07 | 9230 and 11800 | 10300 and 13400 | 10 nM (inactive) | 72.5% (inactive) and 56.2% (inactive) | 93.8% and 115% | 0.608 (inactive) | 0.271 | – | – | – |
| FC(F)(Cl)C(F)(F)Cl | 1.02 (inactive) | 0.91 | 0.93 | 0.926 (inactive) | 0.734 | 9510 | 10300 | 10 nM (inactive) | – | – | – | – | – | – | – |
| CC1=C(/C=C/C(C)=C/C=C/C(C)=C/C=C/C=C(C)/C=C/C=C(C)/C=C/C2=C(C)C(=O)CCC2(C)C)C(C)(C)CCC1=O | 1.05 (inactive) | 0.85 | 0.9 | 0.905 (inactive) | 1.09 | 10100 | 11200 | – | 32.7% (inactive) | 102% | 0.499 (inactive) | 1.32 | 0.415 (inactive) | 100 AU (inactive) | – |
| NC(=O)C(c1ccccc1)(c1ccccc1)C1CCN(CCc2ccc3c(c2)CCO3)C1 (stereo not given) | 1.14 (inactive) | 1.01 | 1.15 | 0.961 (inactive) and 0.867 (inactive) and 0.884 (inactive) | 1.17 and 0.544 and 0.774 | 7990 and 7300 and 7280 | 8310 and 8420 and 8230 | – | – | – | 0.59 (inactive) and -0.239 (inactive) | 0.395 and -0.187 | -0.58 (inactive) | – | – |
| COc1cc(-c2ccc(N=Nc3ccc4c(S(=O)(=O)O)cc(S(=O)(=O)O)c(N)c4c3O)c(OC)c2)ccc1N=Nc1ccc2c(S(=O)(=O)O)cc(S(=O)(=O)O)c(N)c2c1O | 1.11 (inactive) | 1.16 | 1.29 | 0.857 (inactive) | 0.848 | 8930 | 10400 | – | 77.2% (inactive) and 55.6% (inactive) | 74.5% and 64.2% | -1.41 (inactive) | -1.32 | – | – | 5.92 (inactive) |
| C=CCOC(Cn1ccnc1)c1ccc(Cl)cc1Cl (stereo not given) | 1.13 (inactive) | 1.28 | 1.45 | 0.977 (inactive) and 1.23 (inactive) | 0.912 and 0.451 | 7830 and 4360 | 8020 and 3550 | 10 nM (inactive) | 62.3% (inactive) and 49.7% (inactive) | 79.2% and 101% | -0.315 (inactive) | -1.27 | – | – | 5.75 (inactive) |
| Nc1ccccc1S(N)(=O)=O | 0.77 (inactive) | 1.18 | 0.91 | 0.888 (inactive) | 1.35 | 9840 | 11100 | – | 63.3% (inactive) | 93.8% | 0.695 (inactive) | -0.362 | – | – | 5.17 (inactive) |
| O=C(O)Cc1cc(I)c(Oc2ccc(O)c(I)c2)c(I)c1 | 0.98 (inactive) | 1.1 | 1.08 | 1.03 (inactive) and 0.918 (inactive) and 0.892 (inactive) | 0.599 and 1.29 and 1.64 | 7190 and 8760 and 9000 | 6990 and 9530 and 10100 | 10 nM (inactive) | 35.5% (inactive) and 118% (inactive) | 46% and 91.7% | -0.0879 and -3.89 (inactive) | 5.02 and -3.53 | – | – | 18.8 (inactive) |
| CC1(C)C(C=C(Cl)Cl)C1C(=O)OCc1cccc(Oc2ccccc2)c1 (stereo not given) | 0.81 (inactive) | 1.23 | 1 | 0.928 (inactive) | 0.968 | 8290 | 8930 | 10 nM (inactive) | – | – | – | – | – | – | – |
| Nc1ccn(C2CSC(CO)O2)c(=O)n1 (stereo not given) | 1 (inactive) | 1.14 | 1.13 | 0.986 (inactive) and 0.882 (inactive) | 1.5 and 0.897 | 10000 and 7840 | 10200 and 8880 | – | – | – | -0.261 (inactive) | 0.414 | 1.16 (inactive) | – | – |
| Cc1c(O)c(=O)n(-c2ccccc2)n1C | 0.78 (inactive) | 1.09 | 0.85 | 0.946 (inactive) | 1.41 | 8310 | 8790 | – | 37.6% (inactive) and 51.4% (inactive) | 95.8% and 94.4% | 0.46 (inactive) | -0.0513 | – | – | 23.9 (inactive) |
